High-throughput results (PubChem)
Beta2AR agonist = human beta-2 adrenergic receptor agonism by FAP. P07550. Am2.2-beta2AR cells, FAP receptor internalization, flow cytometry. response, % (concentration not given with the values). actives 0.43% (n = 340,000). AID 504454;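 active = response above a set limit, near 3 SD of response in nonfluorescent compounds, cut at about 42% in these data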
Target sequence (P07550 whole entry, looked up): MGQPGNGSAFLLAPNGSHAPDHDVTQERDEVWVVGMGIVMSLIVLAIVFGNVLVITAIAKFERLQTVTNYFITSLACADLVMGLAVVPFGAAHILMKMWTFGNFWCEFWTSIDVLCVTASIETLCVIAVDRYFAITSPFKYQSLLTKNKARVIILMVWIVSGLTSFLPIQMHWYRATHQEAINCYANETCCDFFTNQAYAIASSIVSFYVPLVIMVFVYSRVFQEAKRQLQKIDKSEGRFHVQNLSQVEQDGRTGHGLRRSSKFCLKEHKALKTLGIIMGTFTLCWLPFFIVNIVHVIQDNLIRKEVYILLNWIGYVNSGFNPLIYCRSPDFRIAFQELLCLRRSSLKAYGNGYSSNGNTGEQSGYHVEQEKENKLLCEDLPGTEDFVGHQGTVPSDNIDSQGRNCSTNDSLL
Peg3 prom inh = Peg3 promoter activity inhibition; actives 1.7% (n = 360,000); inhibition, % at 20 µM; AID 588405; HeLa PEG-Prom luciferase reporter, luminescence, overnight;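 active = inhibition of at least 50% at 20 µM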
KKLEB cytotox = counter-screen for CF NF-kB inhibitors: cytotoxicity | KKLEB CF airway cells viability, ATPlite luminescence, overnight; stronger effect = lower value; cells stimulated with P. aeruginosa culture filtrate | activity change (cytotoxicity), % at 5 µM | actives 0.36% (n = 360,000) | AID 602141;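 active = corrected activity change at or below -50% at 5 µM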
HIF-2a block = inhibitors of HIF-2a; 786-0 RCC cells HIF-2a reporter, luciferase luminescence, overnight; inhibition, % at 18.8 µM; actives 0.72% (n = 360,000); AID 624352;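 active = inhibition of the luminescence signal of 40% or more relative to plate controls, in a single-dose primary screen at 18.75 µM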
CF NFkB inh = blocks PAF-induced NF-kB reporter in cystic fibrosis cells; KKLEB NF-kB-GFP reporter, GFP fluorescence overnight; inhibition, % at 5 µM; actives 0.86% (n = 360,000); AID 588850;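 active = at least 50% inhibition at 5 µM, scaled per plate between neutral and stimulator controls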;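 also: PAF is a Pseudomonas aeruginosa culture filtrate used as stimulus; plate controls were PAF-stimulated DMSO wells for no effect and unstimulated DMSO wells for full effect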
TRPM1 prom inh = inhibitors of MITF-driven TRPM1 promoter in melanoma cells; SK-MEL-5 TRPM1 promoter luciferase, 24 h; inhibition, % at 12.5 µM; actives 0.83% (n = 330,000);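 active = mean inhibition across replicates of 60% or more, whatever share of single replicates reaches that level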
* = called active by the depositor; . = no result shown. A selection: hits, their analogues and other compounds. The true share with any hit is near 2.8%.

SMILES	Beta2AR agonist	Peg3 prom inh	KKLEB cytotox	HIF-2a block	CF NFkB inh	TRPM1 prom inh
N#Cc1c(-c2ccc(Br)cc2)cc(-c2cccnc2)nc1N	7	21	-13	3	-5	-3
CCOC(=O)Cc1c(C)nc2c(-c3cccc(Br)c3)c[nH]n2c1=O	5	58*	-11	3	-4	3
COc1ccc(-c2cn(-c3ccc(OC)cc3)c3[n+]2-c2ccccc2CC3)cc1	-8	39	2	4	-7	69*
C[C@@H]1C[C@H]2[C@@H]3C[C@H](F)C4=CC(=O)C=C[C@]4(C)[C@@]3(F)[C@@H](O)C[C@]2(C)[C@@]1(O)C(=O)COC(=O)C(C)(C)C	2	-2	40	24	76*	-19
COc1cc(Br)cc(/C=N/NC(=O)Cc2ccc(C(F)(F)F)cc2[N+](=O)[O-])c1O	4	54*	6	18	-5	13
COc1ccc(C(=O)OCC(=O)c2ccc(CNC(C)=O)s2)cc1	-2	-38	0	-48	0	-16
CCCc1c(C(=O)N/N=C(\C)c2ccccc2O)nnn1-c1nonc1N	.	37	-7	13	-15	.
O=C(NCc1ccccc1)c1cc(C2COCCN2C(=O)c2ccccc2)on1 (stereo unspecified)	.	-3	-1	-1	-4	.
CC1(C)O[C@@H]2C[C@H]3[C@@H]4CCC5=CC(=O)CC[C@]5(C)[C@@]4(F)[C@@H](O)C[C@]3(C)[C@]2(C(=O)CCl)O1	3	3	-10	24	77*	-16
COc1cccc(N2CCN(C(=O)CCCCCNc3nc(=S)[nH]c4ccccc34)CC2)c1	10	63*	-21	0	4	-4
CCc1nc2c(OCCc3cccc(OC)c3)cccn2c1N(C)C(=O)c1ccc(OC)cc1	.	11	-11	9	-3	.
O=C(C[C@H]1C=C[C@@H](NC(=O)c2ccncc2)[C@@H](CO)O1)NCC1CC1	.	.	.	6	.	.
CCCCNc1c(-c2ccc(OC)c(Sc3ccc(OC)cc3)c2)nc2ccccn12	28	93*	-6	-226	21	11
O=C(N1CCN(c2ccccn2)CC1)C(Cl)(Cl)Cl	-11	-67	10	-59	-18	-15
Oc1ccc(/C=C/c2ccc3ccccc3n2)cc1	-9	46	-40	26	-87	70*
Nc1nc(N)c2cc(CNc3ccc(Cl)c(Cl)c3)ccc2n1	.	110*	-26	10	45	.
COc1ccccc1/C=C/C1(C(=O)NC2CCCC2)CC(=O)N1c1ccc(F)cc1 (stereo unspecified)	4	40	-77*	15	80*	41
O=[N+]([O-])c1cc([N+](=O)[O-])c2cc3ccccc3nc2c1	32	92*	-2	15	84*	54
CCC(C)Sc1nc2c(c(=O)[nH]1)C(c1cccs1)C1=C(CCCC1=O)N2 (stereo unspecified)	-4	55*	0	24	21	.
COc1cc(/C=C/C(=O)NC(C)(C)C)ccc1OCc1ccccc1	0	10	4	6	-4	9
C[C@@H]1CN([C@H](C)CO)C(=O)c2c(c3ccccc3n2C)-c2ccccc2CO[C@H]1CN(C)Cc1cccc(C(=O)O)c1	.	13	-10	4	-2	.
COc1cc2ccccc2cc1C(=O)Nc1sc2c(c1C(N)=O)CCN(C(C)C)C2	10	101*	-23	8	29	46
O=C(c1cc2c(c(-c3cccc(-c4ccncc4)c3)n1)[C@@H](CCO)N(C(=O)c1ccc3c(c1)OCO3)C2)N1CCOCC1	.	.	.	0	.	.
CSc1ccc(CNC(=O)C2CCC(=O)N(CC3CCCCC3)C2)cc1 (stereo unspecified)	.	7	8	-6	-18	.
O=C1C(Cl)=C(N2CCCCC2)C(=O)C(Cl)=C1c1cnc(N2CCCCC2)s1	35	58*	-4	45*	3	101*
SMILES	Beta2AR agonist	Peg3 prom inh	KKLEB cytotox	HIF-2a block	CF NFkB inh	TRPM1 prom inh
Cc1cccc(C)c1NC(=O)C1C(c2ccc3c(c2)OCO3)=Nc2ccccc2N1C(=O)c1cccc2ccccc12 (stereo unspecified)	.	.	.	-35	.	.
COC(=O)C[C@@H]1C=C[C@@H](NC(=O)CN(C)C)[C@@H](CO)O1	.	.	.	6	.	.
CC(C)(C)Nc1nc(Cl)nc(N(C#N)CN2C(=O)c3ccccc3S2(=O)=O)n1	45*	7	-11	16	18	16
CC(C)(C)c1ccc(C(=O)N2CCC2(C)C(=O)NS(=O)(=O)c2ccc(C#N)cc2)cc1 (stereo unspecified)	.	4	-2	8	0	.
Cc1ccc(C(=O)CCS(=O)(=O)c2ccc(F)cc2)cc1	23	60*	-11	7	32	-4
CCCCCCc1cc2cc(/C(N)=N/NC(=O)c3ccncc3)c(=O)oc2cc1O	-820	20	-2	9	22	9
CC(=O)N(C(C)=O)c1ncnc2c1c(-c1ccc(Cl)cc1)nn2C(C)(C)C	17	34	-12	39	34	7
COc1ccccc1N(C(C)=O)C1=C(Cl)C(=O)c2ccccc2C1=O	.	100*	-44	88*	51*	.
O=c1c2ccccc2ncn1-c1ccc(Cl)c(Cl)c1	2	-38	-2	-49	10	-10
O=c1[nH]cc(C=NNc2ccccc2)c(=O)[nH]1	.	-5	12	7	8	.
CC(C)N(C(=O)[C@H]1C[C@H](CC(=O)NCCCN(C)C)C(=O)N2CCc3c([nH]c4cc(-c5ccco5)ccc34)[C@]12C)C(C)C	26	91*	-15	-30	40	73*
COC1=CC(=O)C=C(OC)C1=O	53*	102*	-9	6	24	54
Cn1c(=O)c2c(SCC(N)=O)nc(CC(C)(C)C)nc2n(C)c1=O	2	15	1	5	15	-12
CCc1nc2c(OCC(=O)c3ccc(Cl)cc3Cl)cccn2c1N(C=O)Cc1ccccc1	.	26	-4	-23	-7	.
CCNC(=O)C1(C)CCCN1C(=O)c1ccc(-c2ccccc2)cc1 (stereo unspecified)	.	-3	5	-16	24	.
CCCC(=O)N1CCC1(C)C(=O)NS(=O)(=O)c1cccc(F)c1 (stereo unspecified)	.	8	-4	3	13	.
COc1ccccc1-c1nnc(SC(C(=O)c2c[nH]c3ccccc23)c2ccccc2)n1C (stereo unspecified)	1	54*	-8	35	19	15
CC(=O)C[C@@H](O)CC(=O)[C@@H]1OC(=O)CCCCCCCc2ccccc21	-4	-13	-2	10	8	-23
CCCCNc1c(-c2cccc(-c3cc(C(C)=O)cs3)c2)nc2cc(C)ccn12	37	60*	-10	-101	10	-5
Cc1ccc(Cn2c(=N)n(CC(O)COc3ccccc3)c3ccccc32)cc1 (stereo unspecified)	34	29	-4	-31	18	-11
O=C(CSc1nc(C2CC2)nc2ccccc12)Nc1ccccc1N1CCOCC1	-9	39	-20	36	35	-3
